# Only a selection was taken, and the strongest signals are over-represented in it overall.
# B1: Eosinophil cationic protein (ECP) (Homo sapiens), P12724 (protein)
# chain: MVPKLFTSQICLLLLLGLMGVEGSLHARPPQFTRAQWFAIQHISLNPPRCTIAMRAINNYRWRCKNQNTFLRTTFANVVNVCGNQSIRCPHNRTLNNCHRSRFRVPLLHCDLINPGAQNISNCTYADRPGRRFYVVACDNRDPRDSPRYPVVPVHLDTTI
# B2: CFEM-SCL (Saccharomyces cerevisiae), O13547 (protein)
# chain: MRATTLLSSVVSLALLSKEVLATPPACLLACVAQVGKSSSTCDSLNQVTCYCEHENSAVKKCLDSICPNNDADAAYSAFKSSCSEQNASLGD
# Tests used:
# Experiment in all cases: glycan array binding signal (z-score within array); higher = stronger binding
# Settings in all cases: glycan notation: IUPAC condensed, linker removed
# [1] = target: Fuc(a1-2)Gal(b1-3)[Fuc(a1-4)]GlcNAc(b1-3)[Gal(b1-4)GlcNAc(b1-6)]Gal(b1-4)Glc
# In short: (§1)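 Glycan array binding is given as a within-array Z-score, which can be read as non-binding when negative. The arrays, 3228 of them, came from the Consortium for Functional Glycomics database and were retained only where the protein sequence was available. Z-scores were averaged across arrays of the same protein sequence at different concentrations or buffers and across linkers.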
# Fuc(a1-2)Gal(b1-4)Glc = target: Fuc(a1-2)Gal(b1-4)Glc
# In short: as §1
# [2] = target: Fuc(a1-2)Gal(b1-4)[Fuc(a1-3)]GlcNAc(b1-3)GalNAc
# In short: as §1
# [3] = target: Fuc(a1-2)[Gal(a1-4)]Gal(b1-4)GlcNAc
# In short: as §1
# [4] = target: Fuc(a1-2)[GalNAc(a1-3)]Gal
# In short: as §1
# [5] = target: Fuc(a1-3)[Gal(b1-4)]GlcNAc(b1-6)GalNAc
# In short: as §1
# [6] = target: Fuc(a1-3)[GalNAc(b1-4)]GlcNAc
# In short: as §1
# [7] = target: Gal(a1-3)Fuc(a1-2)Gal(b1-4)GlcNAc(b1-3)[Gal(a1-3)Fuc(a1-2)Gal(b1-4)GlcNAc(b1-6)]GalNAc
# In short: as §1
# [8] = target: Gal(a1-3)Gal(b1-3)GlcNAc(b1-2)Man(a1-3)[Gal(a1-3)Gal(b1-3)GlcNAc(b1-2)Man(a1-6)]Man(b1-4)GlcNAc(b1-4)GlcNAc
# In short: as §1
# [9] = target: Gal(a1-3)Gal(b1-4)[Fuc(a1-3)]GlcNAc(b1-2)Man(a1-3)[Gal(a1-3)Gal(b1-4)[Fuc(a1-3)]GlcNAc(b1-2)Man(a1-6)]Man(b1-4)GlcNAc(b1-4)GlcNAc
# In short: as §1
# Gal(a1-4)Gal(b1-4)Glc = target: Gal(a1-4)Gal(b1-4)Glc
# In short: as §1
# [10] = target: Gal(b1-3)GlcNAc(b1-6)Gal(b1-4)GlcNAc
# In short: as §1
# [11] = target: Gal(b1-3)[Fuc(a1-4)]GlcNAc(b1-2)Man(a1-3)[Gal(b1-3)[Fuc(a1-4)]GlcNAc(b1-2)Man(a1-6)]Man(b1-4)GlcNAc(b1-4)GlcNAc
# In short: as §1
# [12] = target: Gal(b1-4)GlcNAc(b1-2)Man(a1-3)Man(b1-4)GlcNAc(b1-4)GlcNAc
# In short: as §1
# [13] = target: Gal(b1-4)GlcNAc(b1-2)Man(a1-3)[Gal(b1-4)GlcNAc(b1-2)Man(a1-6)]Man(b1-4)GlcNAc(b1-4)[Fuc(a1-6)]GlcNAc
# In short: as §1
# [14] = target: Gal(b1-4)GlcNAc(b1-2)Man(a1-6)Man(b1-4)GlcNAc(b1-4)GlcNAc
# In short: as §1
# [15] = target: Gal(b1-4)GlcNAc(b1-3)[Gal(b1-4)GlcNAc(b1-6)]GalNAc
# In short: as §1
# [16] = target: Gal(b1-4)GlcNAc(b1-6)[Gal(b1-3)]GalNAc
# In short: as §1
# Gal3S(b1-4)GlcNAc = target: Gal3S(b1-4)GlcNAc
# In short: as §1
# [17] = target: Gal3S(b1-4)[Fuc(a1-3)]Glc
# In short: as §1
# Gal3S4S(b1-4)GlcNAc = target: Gal3S4S(b1-4)GlcNAc
# In short: as §1
# Gal3S6S(b1-4)GlcNAc = target: Gal3S6S(b1-4)GlcNAc
# In short: as §1
# GalNAc(b1-3)Gal = target: GalNAc(b1-3)Gal
# In short: as §1
# Glc(b1-4)Glc = target: Glc(b1-4)Glc
# In short: as §1
# [18] = target: GlcNAc(a1-4)Gal(b1-4)GlcNAc(b1-3)Gal(b1-4)GlcNAc
# In short: as §1
# [19] = target: GlcNAc(a1-4)Gal(b1-4)GlcNAc(b1-3)Gal(b1-4)[Fuc(a1-3)]GlcNAc(b1-3)Gal(b1-4)[Fuc(a1-3)]GlcNAc
# In short: as §1
# [20] = target: GlcNAc(a1-6)Gal(b1-4)GlcNAc
# In short: as §1
# [21] = target: GlcNAc(b1-6)Gal(b1-4)GlcNAc
# In short: as §1
# Kdn(a2-3)Gal(b1-3)GalNAc = target: Kdn(a2-3)Gal(b1-3)GalNAc
# In short: as §1
# [22] = target: Man(a1-2)Man(a1-3)[Man(a1-2)Man(a1-6)]Man
# In short: as §1
# [23] = target: Man(a1-2)Man(a1-3)[Man(a1-2)Man(a1-6)]Man(a1-6)[Man(a1-2)Man(a1-2)Man(a1-3)]Man
# In short: as §1
# [24] = target: Man(a1-2)Man(a1-3)[Man(a1-2)Man(a1-6)]Man(a1-6)[Man(a1-2)Man(a1-2)Man(a1-3)]Man(b1-4)GlcNAc(b1-4)GlcNAc
# In short: as §1
# [25] = target: Man(a1-2)Man(a1-6)[Man(a1-3)]Man(a1-6)[Man(a1-2)Man(a1-2)Man(a1-3)]Man(b1-4)GlcNAc(b1-4)GlcNAc
# In short: as §1
# [26] = target: Neu5Ac(a2-3)Gal(b1-3)[Neu5Ac(a2-6)]GalNAc
# In short: as §1
# [27] = target: Neu5Ac(a2-3)Gal(b1-4)GlcNAc(b1-6)[Neu5Ac(a2-3)Gal(b1-3)]GalNAc
# In short: as §1
# Neu5Ac(a2-6)Gal(b1-4)Glc = target: Neu5Ac(a2-6)Gal(b1-4)Glc
# In short: as §1
# [28] = target: Neu5Ac(a2-6)Gal(b1-4)GlcNAc(b1-2)Man(a1-3)[Man(a1-6)]Man(b1-4)GlcNAc(b1-4)GlcNAc
# In short: as §1
# Gal6S(b1-4)GlcNAc = target: Gal6S(b1-4)GlcNAc
# In short: as §1
# GalNAc(b1-4)GlcNAc = target: GalNAc(b1-4)GlcNAc
# In short: as §1
# [29] = target: GalNAc(b1-4)GlcNAc(b1-2)Man
# In short: as §1
# [30] = target: Glc(a1-6)Glc(a1-6)Glc(a1-6)Glc
# In short: as §1
# GlcA(b1-3)GlcNAc = target: GlcA(b1-3)GlcNAc
# In short: as §1
# [31] = target: GlcNAc(b1-2)[GlcNAc(b1-4)]Man(a1-3)[GlcNAc(b1-4)][GlcNAc(b1-2)Man(a1-6)]Man(b1-4)GlcNAc(b1-4)GlcNAc
# In short: as §1
# [32] = target: GlcNAc(b1-2)[GlcNAc(b1-4)]Man(a1-3)[GlcNAc(b1-4)][GlcNAc(b1-2)[GlcNAc(b1-6)]Man(a1-6)]Man(b1-4)GlcNAc(b1-4)GlcNAc
# In short: as §1
# [33] = target: Kdn(a2-3)Gal(b1-4)[Fuc(a1-3)]GlcNAc
# In short: as §1
# [34] = target: Man(a1-2)Man(a1-2)Man(a1-3)Man
# In short: as §1
# [35] = target: Neu5Ac(a2-3)Gal(b1-3)[Fuc(a1-4)]GlcNAc(b1-3)Gal(b1-4)[Fuc(a1-3)]GlcNAc
# In short: as §1
# [36] = target: Neu5Ac(a2-3)Gal(b1-4)GlcNAc(b1-3)GalNAc
# In short: as §1
# [37] = target: Neu5Ac(a2-3)Gal(b1-4)[Fuc(a1-3)]GlcNAc(b1-6)[Gal(b1-3)]GalNAc
# In short: as §1
# [38] = target: Neu5Ac(a2-3)Gal6S(b1-4)GlcNAc
# In short: as §1
# [39] = target: Neu5Ac(a2-6)Gal(b1-4)GlcNAc
# In short: as §1
# [40] = target: Neu5Ac(a2-6)Gal(b1-4)GlcNAc(b1-3)Gal(b1-4)GlcNAc(b1-3)Gal(b1-4)GlcNAc(b1-2)Man(a1-3)[Neu5Ac(a2-6)Gal(b1-4)GlcNAc(b1-3)Gal(b1-4)GlcNAc(b1-3)Gal(b1-4)GlcNAc(b1-2)Man(a1-6)]GalNAc
# In short: as §1
# [41] = target: Neu5Ac(a2-6)Gal(b1-4)GlcNAc(b1-3)Gal(b1-4)GlcNAc(b1-3)[Neu5Ac(a2-6)Gal(b1-4)GlcNAc(b1-3)Gal(b1-4)GlcNAc(b1-6)]GalNAc
# In short: as §1
# [42] = target: Neu5Gc(a2-3)Gal(b1-3)GlcNAc
# In short: as §1
binder,measurement,setting,value
B1,glycan array binding signal (z-score),[1],-0.315
same,glycan array binding signal (z-score),Fuc(a1-2)Gal(b1-4)Glc,-0.348
same,glycan array binding signal (z-score),[2],2.14
same,glycan array binding signal (z-score),[3],-0.421
same,glycan array binding signal (z-score),[4],-0.298
same,glycan array binding signal (z-score),[5],2.25
same,glycan array binding signal (z-score),[6],-0.183
same,glycan array binding signal (z-score),[7],0.494
same,glycan array binding signal (z-score),[8],1.32
same,glycan array binding signal (z-score),[9],2.23
same,glycan array binding signal (z-score),Gal(a1-4)Gal(b1-4)Glc,-0.102
same,glycan array binding signal (z-score),[10],-0.17
same,glycan array binding signal (z-score),[11],0.007
same,glycan array binding signal (z-score),[12],-0.103
same,glycan array binding signal (z-score),[13],0.16
same,glycan array binding signal (z-score),[14],-0.08
same,glycan array binding signal (z-score),[15],-0.091
same,glycan array binding signal (z-score),[16],-0.081
same,glycan array binding signal (z-score),Gal3S(b1-4)GlcNAc,0.818
same,glycan array binding signal (z-score),[17],2.4
same,glycan array binding signal (z-score),Gal3S4S(b1-4)GlcNAc,-0.557
same,glycan array binding signal (z-score),Gal3S6S(b1-4)GlcNAc,2.7
same,glycan array binding signal (z-score),GalNAc(b1-3)Gal,-0.382
same,glycan array binding signal (z-score),Glc(b1-4)Glc,0.024
same,glycan array binding signal (z-score),[18],8.33
same,glycan array binding signal (z-score),[19],4.18
same,glycan array binding signal (z-score),[20],3.15
same,glycan array binding signal (z-score),[21],0.126
same,glycan array binding signal (z-score),Kdn(a2-3)Gal(b1-3)GalNAc,0.204
same,glycan array binding signal (z-score),[22],-0.495
same,glycan array binding signal (z-score),[23],-0.174
same,glycan array binding signal (z-score),[24],-0.101
same,glycan array binding signal (z-score),[25],0.498
same,glycan array binding signal (z-score),[26],-0.097
same,glycan array binding signal (z-score),[27],-0.004
same,glycan array binding signal (z-score),Neu5Ac(a2-6)Gal(b1-4)Glc,0.151
same,glycan array binding signal (z-score),[28],-0.018
B2,glycan array binding signal (z-score),Gal6S(b1-4)GlcNAc,-0.027
same,glycan array binding signal (z-score),GalNAc(b1-4)GlcNAc,0.047
same,glycan array binding signal (z-score),[29],-0.281
same,glycan array binding signal (z-score),[30],-0.331
same,glycan array binding signal (z-score),GlcA(b1-3)GlcNAc,-0.277
same,glycan array binding signal (z-score),[31],-0.326
same,glycan array binding signal (z-score),[32],-0.303
same,glycan array binding signal (z-score),[33],-0.086
same,glycan array binding signal (z-score),[34],0.113
same,glycan array binding signal (z-score),[35],-0.234
same,glycan array binding signal (z-score),[36],-0.277
same,glycan array binding signal (z-score),[37],0.813
same,glycan array binding signal (z-score),[38],-0.311
same,glycan array binding signal (z-score),[39],-0.282
same,glycan array binding signal (z-score),[40],1.21
same,glycan array binding signal (z-score),[41],-0.146
same,glycan array binding signal (z-score),[42],-0.298

# Reference: the supplement of paper PMC8728848
